This is an account of results in PubChem BioAssay (NCI).

Each structure is given as a SMILES string. Where “and” joins values, the source holds several entries; their conditions need not be identical. Identical values can stand only once. The panel holds about 83,000 compounds, 20% with a hit somewhere; the sample as a whole holds those more often.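 Cells were grown in 96-well plates and exposed to the test compound at a single concentration for 48 hours; results are reported as percent growth, with values below 10 considered active.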 Calls of active or inactive are those of the source.

The first experiment deals with HCC-2998 colon. In words: NCI-60 one-dose screen, 48 h (100 = growth as untreated, 0 = no growth, -100 = all killed). Particulars: 10 µM unless noted.
In the case of `Cc1nc2sc(C(=O)Nc3cccc4ncccc34)c(N)c2cc1C(C)O` (stereo unspecified), the growth was 76.5% (inactive).

As to `N=C(N)c1ccc(-c2ccc(-c3ccc(F)cc3)s2)nc1`, the growth was 16.2% (inactive).

With `CN(C)CCCn1c2nc(=O)[nH]c(=O)c-2nc2cc(Cl)c(Cl)cc21`, the growth is 91.6% (inactive).

Take `Brc1ccc(/C=C(/C2=NCCN2)n2ccc3ccccc32)cc1`: the growth is 48.5% (inactive).

With `CCOC(=O)c1c(-c2ccc(OC)cc2)c(C#N)c2c(C#N)c(N)nn2c1N`, the growth is 62.9% (inactive).

As for `COc1ccc(S(=O)(=O)Nc2cc(Sc3cccc4cccnc34)c(O)c3ccccc23)cc1`, the growth is 38.6% (inactive).

In another experiment the test system is KM12 colon. Described as above. Particulars: 10 µM unless noted.
For `NC1=CC(=O)c2cccnc2C1=O`, the growth was 58.9% (inactive).

With `Cn1c(=O)c2c(nc(Nc3cc(=O)[nH]c(=O)[nH]3)n2Cc2ccccc2)n(C)c1=O`, the growth is 5.18% (active).

Turning to `O=C(c1ccc(Nc2nccc(NCCCNc3ccnc4cc(Cl)ccc34)n2)cc1)N1CCCCC1`, the growth is 37.5% (inactive).

For `COc1ccc(Cl)cc1Nc1nc(C(F)(F)F)ccc1C(=O)N/N=C/c1ccc(N(C)C)cc1`, the growth was 103% (inactive).

Consider `CC1=C2[C@@H](CC1)[C@]1(C)O[C@@](C3CC3)(C[C@H]1OC(=O)CO)[C@H]2OC(=O)/C=C/c1ccccc1`, for which the growth was 97.1% (inactive).

With `CC/C=C\C/C=C\C[C@H](O)C/C=C1/C(=O)C=C[C@@H]1C/C=C\CCCC(=O)OC`, the growth is -71.6% (active).

As for `Cc1[nH]c(C(=O)Nc2nc3ccc(NC(=O)CCN)cc3s2)c(Cl)c1Cl`, the growth is 90.3% (inactive).

`COc1cc(Cl)cc(-c2nn(C(=O)NS(=O)(=O)c3ccc(Cl)cc3)cc2-c2ccncc2)c1`: the growth was 92.9% (inactive).

As for `C[C@@H]1O[C@@H](O[C@H]2[C@@H](OC(=O)[C@]34CCC(C)(C)C[C@H]3C3=CC[C@@H]5[C@@]6(C)C[C@H](O)[C@H](O[C@@H]7O[C@H](CO)[C@@H](O)[C@H](O)[C@H]7O)[C@@](C)(CO)[C@@H]6CC[C@@]5(C)[C@]3(C)C[C@H]4O)OC[C@@H](O)[C@@H]2O)[C@H](O)[C@H](O[C@@H]2OC[C@@H](O)[C@H](O[C@@H]3OC[C@](O)(CO)[C@H]3O[C@@H]3OC[C@@H](O)[C@H](O)[C@H]3O)[C@H]2O)[C@H]1O[C@@H]1OC[C@](O)(CO)[C@H]1O`, the growth is 66.5% (inactive).

For `Cc1c(O)c(O)cc2c3c(oc12)CC(c1ccc2c(c1)OCO2)CC3=O` (stereo unspecified), the growth is 90.9% (inactive).

For `COc1cc(F)c(/C=C/c2cc(/C=C/c3cc(OC)c(OC)cc3F)n(-c3cc(F)cc(F)c3)n2)cc1OC`, the growth was 27.9% (inactive).

In the case of `CN1CCN(CCCN2c3ccccc3Sc3ccc(Cl)cc32)CC1`, the growth was 73.8% (inactive) and 98.2% (inactive).

Take `O=C(N=Nc1c(O)[nH]c2ccccc12)Nc1ccccc1Cl`: the growth is 53.6% (inactive).

For the compound `OCCN1CCN(CC/C=C2\c3ccccc3Sc3ccc(Cl)cc32)CC1`, the growth is 2.71% (active) and 36.2% (inactive).

In the case of `COc1nc2ccc(C)cc2cc1/C=[N+](\[O-])c1ccccc1`, the growth was 90.5% (inactive).

`O=C(CCN1CCOCC1)Nc1cccc(-n2cc(-c3ccncc3)c(-c3ccc(Cl)c(O)c3)n2)c1`: the growth is 23.7% (inactive).

Regarding `CN1CCN(c2ccc(Nc3ncc(C(N)=O)c(NCCCNC(=O)C4CCC4)n3)cc2)CC1`, the growth is 82.1% (inactive).

For `CN(C)c1ccc2nc3ccc(=O)cc-3sc2c1`, the growth was 30.4% (inactive) and 32.8% (inactive).

`CC(=O)N1N=C(c2ccc(Nc3nc(Nc4ccc(F)cc4)nc(Nc4ccc(F)cc4)n3)cc2)CC1c1ccccc1` (stereo unspecified): the growth is 89.1% (inactive).

For the compound `C/C=C(\C)C(=O)N[C@H]1CC[C@]2(C)C3CC[C@@]4(C)C(CC[C@@H]4C(C)N(C)C)C3CCC2[C@H]1OC(C)=O` (stereo partly specified), the growth was -48.1% (active).

On to `Nc1n[nH]c2cccc(C#Cc3cccc(NC(=O)c4ccc(N5CCOCC5)c(C(F)(F)F)c4)c3)c12`, for which the growth is 21.4% (inactive).

With `O=C1C(c2c[nH]c3ccccc23)=C(c2coc3cc(Br)ccc23)C(=O)N1O`, the growth was 97.9% (inactive).

With `Cc1cc(N2CCCCC2)nc(NCc2cc(Nc3ccnc4cc(Cl)ccc34)ccc2F)n1`, the growth is 7.38% (active).

With `CC1(C)C(N)=Nc2cc(OCCCN3Cc4ccc(OCCc5cn(CC(=O)N6CCC(CCN7CCCC7)CC6)nn5)cc4C3)c(OCC3CC3)cc21`, the growth was 107% (inactive).

`CS(=O)(=O)Nc1cc(-c2ccc3ncnc(Nc4ccc(F)c(Cl)c4)c3c2)cnc1Cl`: the growth is 7.66% (active).

Turning to `Cc1cnc(C(=O)NNc2nc3sc4c(c3c(=O)[nH]2)C(C)CCC4)cn1` (stereo unspecified), the growth is 17.5% (inactive).

With `Cn1cc2c(=O)nc3c(-c4nc5ccccc5[nH]4)n[nH]n3c2n1`, the growth is 73.9% (inactive).

As for `Cc1ccc(-c2nc3nc(-c4ccc(F)cc4)nc(N4CCCNCC4)c3o2)cc1`, the growth was -86.3% (active).

As to `COc1ccc2c(c1)c(-c1nc(-c3c[nH]c4c(Cl)nccc34)cs1)cn2C`, the growth was 30.8% (inactive).

Regarding `Cc1nc2sc(C(=O)Nc3cccc4ncccc34)c(N)c2cc1C(C)O` (stereo unspecified), the growth is 59.2% (inactive).

With `N=C(N)c1ccc(-c2ccc(-c3ccc(F)cc3)s2)nc1`, the growth is 18.7% (inactive).

Turning to `CN(C)CCCn1c2nc(=O)[nH]c(=O)c-2nc2cc(Cl)c(Cl)cc21`, the growth was 57.5% (inactive).

In the case of `Brc1ccc(/C=C(/C2=NCCN2)n2ccc3ccccc32)cc1`, the growth was 80.4% (inactive).

With `CCOC(=O)c1c(-c2ccc(OC)cc2)c(C#N)c2c(C#N)c(N)nn2c1N`, the growth is 23.6% (inactive).

Take `COc1ccc(S(=O)(=O)Nc2cc(Sc3cccc4cccnc34)c(O)c3ccccc23)cc1`: the growth was 20.3% (inactive).
